Source: PubChem BioAssay
ClpP mod: qHTS Assay for Activators of ClpP. ATP-dependent Clp protease proteolytic subunit (Bacillus subtilis (strain 168)), P80244. 340,000 tested, 1.9% active. Potency, µM (series often up to 57.5 µM), without a hit: at the highest dose activity change, negative = active. purified B. subtilis ClpP, FRET peptide cleavage, 20 min; active = well fitted falling curve with a large enough effect; inconclusive = small, poorly fitted or top-dose-only effect; inactive = no such curve, though single readings can be large or run the other way; also: the source files actives as falling curves though it sought activators and does not explain the sign; nearly all actives have a fitted effect of over 65% in size
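Buffer: 100 mM Tris/HCl pH8, 100 mM KCl, 0.05% low protease BSA, 2.5% glycerol, 0.01% Tween-20. ClpP 10 microg/mL final; 20 min RT; delta FRET normalized to ADEP and DMSO controls.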
TDP1 inh: inhibitors of human tyrosyl-DNA phosphodiesterase TDP1 | Potency, µM (doses to about 130 µM), without a hit: at the top dose activity change, negative = inhibition, usual class: inhibitors | Q9NUW8 | recombinant TDP1, AlphaScreen DNA substrate cleavage | 350,000 tested, 0.28% active; also: % is scaled to controls: 0 for no effect and ±100 for the full control effect; nearly all actives have a fitted effect of over 40% in size
Target sequence (Q9NUW8 whole entry, looked up): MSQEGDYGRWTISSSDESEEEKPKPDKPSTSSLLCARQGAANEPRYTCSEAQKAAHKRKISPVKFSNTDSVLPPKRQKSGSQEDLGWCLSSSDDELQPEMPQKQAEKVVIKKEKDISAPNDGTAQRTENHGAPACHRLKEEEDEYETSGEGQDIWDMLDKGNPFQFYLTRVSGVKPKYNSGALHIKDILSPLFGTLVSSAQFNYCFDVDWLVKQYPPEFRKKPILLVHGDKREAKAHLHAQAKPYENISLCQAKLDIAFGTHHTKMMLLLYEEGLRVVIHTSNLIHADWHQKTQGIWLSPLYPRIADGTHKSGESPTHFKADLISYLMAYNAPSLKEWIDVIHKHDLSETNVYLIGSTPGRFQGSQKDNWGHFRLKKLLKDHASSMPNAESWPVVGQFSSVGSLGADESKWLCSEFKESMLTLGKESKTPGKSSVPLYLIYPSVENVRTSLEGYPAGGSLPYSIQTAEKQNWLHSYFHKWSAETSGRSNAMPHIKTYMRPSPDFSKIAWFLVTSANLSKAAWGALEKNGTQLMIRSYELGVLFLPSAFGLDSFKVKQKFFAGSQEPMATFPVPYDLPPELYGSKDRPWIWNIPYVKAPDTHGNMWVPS
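Here, a 5' biotin and 3' phosphotyrosine-FITC DNA oligonucleotide reports Tdp1 activity: intact substrate bridges AlphaScreen beads, while cleavage leaves a 3' phosphate and drops signal. All incubations at room temperature.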
DT40 TDP1 no CPT: qHTS for Inhibitors of human tyrosyl-DNA phosphodiesterase 1 (TDP1): qHTS in cells in absence of CPT; DT40 Tdp1-/- hTDP1 cells, no CPT, ATP luminescence, 48 h; Potency, µM (doses to about 46.2 µM), for inactives: at the highest dose activity change, negative = growth inhibition, most hits filed as inhibitors; 420,000 tested, 15% active; also: % is scaled to controls: 0 for no effect and ±100 for the full control effect; nearly all actives have a fitted effect of over 55% in size
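Chicken DT40 Tdp1-/- cells stably complemented with human TDP1 were seeded at 400 cells/well with DMSO in place of 20 nM camptothecin. After compound pinning, cells grew at least 48 hr at 37 °C; viability read by CellTiter-Glo luminescence.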
DT40 TDP1 CPT: growth inhibition of DT40 Tdp1-/-;hTDP1 cells with camptothecin (screen for TDP1 inhibitors). Potency, µM (highest dose often 46.2 µM), for the others: top-dose activity change, negative = growth inhibition, usual class: inhibitors. 420,000 tested, 12% active. chicken DT40 Tdp1-/-;hTDP1 cells + 20 nM CPT, ATP luminescence, 48 h; also: % is scaled to controls: 0 for no effect and ±100 for the full control effect; nearly all actives have a fitted effect of over 55% in size
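Chicken DT40 Tdp1-/- cells stably complemented with human TDP1 were seeded at 400 cells/well in medium containing 20 nM camptothecin, exposed to pin-transferred compounds, and grown at 37 °C for at least 48 hr. Viability was read as ATP luminescence.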
* = called active by the depositor; u = inconclusive; x = not tested or not shown; ! = not active in a repeat; [ ] = remark or other dose. Sampled rows, rich in hits. Any-hit rate of the full collection: about 17%. Unless noted, calls follow the shape of the dose curve; as a rule, active = well fitted curve in the direction sought with a large enough effect; inconclusive = small, poorly fitted or top-dose-only effect, or another doubt; inactive = no such curve, though single readings can be large; an effect the other way counts as inactive or inconclusive. Potency is read from the fitted curve at half-maximal effect.

SMILES | ClpP mod | TDP1 inh | DT40 TDP1 no CPT | DT40 TDP1 CPT
CCCC1OC2C[C@@H]3[C@H]4CCC5=CC(=O)C=C[C@]5(C)[C@H]4C(O)C[C@]3(C)[C@]2(C(=O)CO)O1 (stereo not given in full) | -3% | 2% | u | 11µM*
NC(=O)c1cccc(-c2cc(Nc3ccc(OC(F)(F)F)cc3)ncn2)c1 | u | 1% | 15µM* | u
COc1cc(C(=O)NC2CCN(C)CC2)ccc1Nc1ncc2c(n1)N(C1CCCC1)CCC(=O)N2C(C)C | -20% | x | 16µM* | u
CCCN(CCC)C(=O)C1CCCN(c2ncnc3onc(-c4ccc(F)cc4)c23)C1 (stereo not given) | 0% | -1% | 16µM* | 5.2µM*
CCN(CC)C(=O)C1=C(C)Nc2nc3ccccc3n2C1c1cccc(Cl)c1 (stereo not given) | -14% | 1% | u | u
CCc1cccc(NC(=O)CN2CCCN(Cc3cccc(C)c3)S2(=O)=O)c1 | 1% | 1% | 29µM* | u
CCCCCCCCN1C(=O)[C@H](CC(=O)NCCCC)C[C@@]2(C(=O)OC)CCCCC=C12 | -5% | x | 12µM* | 16µM*
CCOc1ccccc1NC(=O)CC1Nc2cc(C)c(C)cc2NC1=O (stereo not given) | -21% | 2% | u | 18µM*
CCN1CCCC1CNC(=O)c1cnn(-c2ncc3c(n2)-c2ccc(OC)cc2CC3)c1C1CC1 (stereo not given) | x | x | -21% | 15%[9.04 µM]
COc1ccc(-c2nc3ccc(C(=O)NCCCN4CCOCC4)cc3nc2-c2ccc(OC)cc2)cc1 | -26% | 0% | 23µM* | u
COC(=O)[C@@]12C[C@@H](CC(=O)N3CCCC3)C(=O)N(Cc3ccco3)C1=CCC(C)(C)C2 | -2% | x | 16µM* | u
O=C(O)CCC/C=C\C/C=C\C=C\[C@@H](O)C/C=C\CCCCCO | x | 5% | x | x
O=S(=O)(c1ccccc1)N1CCC2(CCN(c3ccc(-c4ccccc4)cc3)CC2)CC1 | x | x | -6% | u
N#Cc1ccc(CC(C(=O)O)N2Cc3ccccc3C2=O)cc1 (stereo not given) | -3% | x | -17% | -7%
Oc1ccc(Nc2ncnc3c2oc2ccccc23)cc1 | -1% | x | 15µM* | u
COc1ccc(N2CC(C(=O)Nc3cc(C)ccn3)CC2=O)cc1 (stereo not given) | -1% | x | 12% | 5%
Cc1ccc(C(=O)N2CCN=C2SCc2ccc([N+](=O)[O-])cc2)cc1 | 0% | 3% | 15µM* | u
COc1cccc(CN(C)C(=O)c2ccc(OCC(=O)Nc3cccc(C(F)(F)F)c3)c(OC)c2)c1 | 3% | 4% | 9.2µM* | 10µM*
O=C(OCC#CCSc1nnc(-c2cccc(F)c2)o1)c1ccc(F)cc1 | x | -8% | x | x
Fc1ccc(-c2cc3nc4c(c(N5CCOCC5)n3n2)CCCC4)cc1 | -15% | -6% | 16µM* | 18µM*
CCN(CC)C(=O)[C@H]1C[C@H](CC(=O)NCCN2CCOCC2)C(=O)N2CCc3c([nH]c4cc(CCC(=O)N(C)C)ccc34)[C@]12C | -4% | 1%[56.1 µM] | -6% | 0%
CCOc1ccc(N(C(=O)c2ccc(C)cc2)S(=O)(=O)c2ccc3c(c2)n(C)c(=O)n3C)cc1 | -2% | 5% | u | -15%
COC(=O)c1ccc(-c2sc3nc(N4CCOCC4)c4c(c3c2N)CCCC4)o1 | -18% | -5% | 26µM* | 18µM*
COc1cccc(C(=O)N2CCC2(C)C(=O)O)c1 (stereo not given) | 1% | x | 1% | -14%
CC(=O)Nc1ccc(-c2ccnc3c2CC(C(=O)NCC2CC2)O3)cc1 (stereo not given) | 6% | x | 8.2µM* | 13µM*
SMILES | ClpP mod | TDP1 inh | DT40 TDP1 no CPT | DT40 TDP1 CPT
COc1ccccc1-c1ccc(C(=O)N2CCC(N3CCc4ccccc4C3)CC2)c(N(C)CC2COCCO2)n1 (stereo not given) | x | x | -5% | -2%[9.04 µM]
O=C(CCn1cnc2onc(-c3ccc(F)cc3)c2c1=O)Nc1ccc(F)c(Cl)c1 | 1% | -1% | 15µM* | 13µM*
CCC(C(=O)NC1CCCC1)N(C(=O)Cn1nnc(-c2ccc(OC)c(OC)c2)n1)C1CCCCC1 (stereo not given) | -1% | 1% | u | 13µM*
COc1ccc(N2CCN(C(=O)CCc3c(C)nc4c(-c5ccccc5)c(C)nn4c3C)CC2)cc1 | 2% | 3% | 18µM* | 23µM*
COc1ccc(-c2nc(-c3cccc(C)c3)nc(Cl)c2C#N)cc1 | x | -1% | x | x
CC(C)Cc1cc(C(=O)NCC2Cc3cc(F)cc(-c4ccccn4)c3O2)no1 (stereo not given) | x | x | -5% | 11%[9.04 µM]
CCN(CC)CCN(C)C1CCC(c2ccccc2)CC1 (stereo not given) | -3% | 1% | 21µM* | 16µM*
CCOc1cc(NC(=O)c2ccccn2)c(OCC)cc1NC(=O)CC(C)C | -4% | 7% | 8.2µM* | 13µM*
CN(CC(=O)Nc1ccc(Cl)c(C(F)(F)F)c1)C(=O)C1CC(=O)N(C2CCCC2)C1 (stereo not given) | -4% | -1% | u | u
Cc1ccc2ncnc(Nc3cccc([N+](=O)[O-])c3)c2c1 | -7% | x | u | 23µM*
CC1(C)NC(=O)N(CC(O)CN2C(=O)NC(C)(C)C2=O)C1=O | 3% | 4% | 3% | -3%
Cc1ccc2c(CN3CCN(c4ccc(Cl)cc4)CC3)cc(=O)oc2c1 | 0% | 2% | -26% | -22%
CC12CCC(C(=O)N(Cc3ccccc3)Cc3ccccc3)(OC1=O)C2(C)C (stereo not given) | 3% | 2% | u | 18µM*
Cc1cccc(NC(=O)N2CCN(Cc3ccccc3)CC2)c1 | -6% | 7%[56.1 µM] | 9% | 4%
O=C(O)c1ccc(S(=O)(=O)c2ccc3c(c2)C(=O)N(NC(=O)c2cccnc2)C3=O)cc1 | -1% | 5% | 22% | 0%
Fc1ccc(Nc2nc(SCc3cccc(F)c3)nc3ccccc23)cc1 | u | -8% | 16µM* | 15µM*
COc1cc2oc(=O)cc(-c3ccc(-c4ccc(C(F)(F)F)cc4)cc3)c2c(OC)c1OC | 1% | 0%[56.1 µM] | u | u
O=C(NC1CCCc2c1cnn2-c1cc(F)cc(F)c1)c1ccncc1 (stereo not given) | 1% | 4% | -18% | -27%
Cc1nnc2sc(-c3ccc(NC(=O)c4ccc(-c5ccc(Cl)cc5Cl)o4)cc3)nn12 | -7% | x | u | 16µM*
O=C(Nc1cccc(S(=O)(=O)N2CCOCC2)c1)c1ccc2c(=O)n3c(nc2c1)CCCCC3 | -25% | 0% | 10µM* | 13µM*
COc1cc(CNc2ccc(C)c(C)c2)cc(OC)c1OC | -1% | u | 1.3µM* | 2.1µM*
Cn1c(SCC#N)nc2ccccc2c1=O | -1% | 0% | -22% | 19%
CC(C)NC(=O)N(C)C[C@H]1OCCCC[C@H](C)Oc2ccc(NC(=O)NC3CCCCC3)cc2C(=O)N([C@H](C)CO)C[C@@H]1C | -10% | x | u | u
Cc1cc2c(n1-c1ccc(Cl)cc1)CC(C)(C)CC2=O | -2% | 4% | 1% | u
COC(=O)c1ccc(C(NC(=O)OCc2ccccc2)/C(=C/[C@@H](C)C(=O)NCc2cc(F)cc(F)c2)c2cccnc2)cc1 (stereo not given in full) | x | 9% | x | x
Oc1c(C(c2ccccc2F)N2CCN(c3ccccc3F)CC2)sc2nc(-c3ccco3)nn12 (stereo not given) | -4% | 5% | -24% | -24%
